Consider nine molecules from PubChem BioAssay (Tox21).

Test [1] in a line: Nuclear factor erythroid 2-related factor 2/antioxidant responsive element (Nrf2/ARE) small molecule agonists: qHTS cell viability counter screen in human keratinocytes (AID 1919968; active means well fitted cell-killing curve with a large enough effect in the repeat runs; further: nearly all actives have a fitted effect of over 55% in size; further: potency means the concentration at half of the fitted maximal effect). Summed up:
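In human HaCaT keratinocytes stably expressing an ARE-driven luciferase, compound exposure lasted 23 h at 37 C under 5% CO2. Viable cells are quantified with a protease-based fluorogenic reagent (CellTiter-Fluor) read 1 h after addition.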
(In general: Quantitative high-throughput screening tests each substance at several concentrations.)

Test [2] is described as follows: Nuclear factor erythroid 2-related factor 2/antioxidant responsive element (Nrf2/ARE) small molecule agonists: luciferase reporter gene qHTS assay in human keratinocytes (AID 1919969). Further: nearly all actives have a fitted effect of over 35% in size. Further: potency means the concentration at half of the fitted maximal effect.
For test [3], the target named is Gonadotropin-releasing hormone receptor (Homo sapiens) (UniProt P30968). Briefly: Human gonadotropin-releasing hormone receptor (GnRHR) small molecule agonists, calcium flux assay in GnRHR-HEK293 cells (AID 1920063). Further: nearly all actives have a fitted effect of over 35% in size. In short, it runs like this:
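Intracellular calcium rise is the read-out: engineered human GnRHR HEK293 cells, dye-loaded, are exposed to DMSO-dissolved compounds and fluorescence at Ex/Em 480/540 is tracked for 3 min.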

The nature of test [4]: G protein-coupled receptor (GPCR) small molecule agonists, calcium flux assay: HEK293 wild type cell line counter screen (AID 1920065). In short, it runs like this:
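Fluorescence intensity signals activation. After overnight (18 h) culture and a 1 h calcium dye load at 37 C, compounds are added by pin tool and the plate read at 480/540 nm for 3 min in 1 s steps.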
A general note: Calcium flux is commonly read through the fluorescence of an indicator in the cells.

Test [5] can be described thus: p53 small molecule agonists, cell-based qHTS assay with human liver microsomes: qHTS cell viability counter screen (AID 1963579). Further: nearly all actives have a fitted effect of over 45% in size. In short, it runs like this: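 HLM-supplemented (0.5 mg/mL final) and NADPH-supplemented (0.5 mg/mL final) p53RE-bla cultures, 4,000 cells per well, were dosed with compounds in DMSO for 16 h at 37 C; luminescent ATP detection (CellTiter-Glo, 30 min, room temperature) quantified surviving cells.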

Test [6] can be described thus: p53 small molecule agonists, cell-based qHTS assay with rat liver microsomes: qHTS cell viability counter screen (AID 1963580). Further: nearly all actives have a fitted effect of over 45% in size. Summed up: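 After the beta-lactamase ratio was read, CellTiter-Glo was added to the same wells and luminescence measured at 30 min; cells had been treated 16 h at 37 C with compounds, rat liver microsomes and NADPH (0.5 mg/mL final each).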

Test [7] can be described thus: p53 small molecule agonists, cell-based qHTS assay: qHTS cell viability counter screen (AID 1963581). Further: nearly all actives have a fitted effect of over 45% in size. Summed up:
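Luminescence from CellTiter-Glo, reflecting ATP content, serves as the cytotoxicity measure; it is taken after the 2 h reporter substrate step in HCT-116 p53RE-bla cells dosed for 16 h at 37 C.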

The nature of test [8]: p53 small molecule agonists, cell-based qHTS assay (AID 1963582; active means well fitted activation curve with a large enough effect in the signal ratio in the repeat runs, not every such curve was filed as active; the % refers to the signal ratio). Summed up:
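After plating, p53RE-bla cells sat 5 h in the incubator; compounds or DMSO vehicle were pinned in; a 16 h incubation at 37 C followed; FRET substrate was added and, 2 h later at RT, fluorescence was measured.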

Test [9] concerns the target 5-hydroxytryptamine receptor 2A (Homo sapiens) (UniProt P28223). Briefly: 5-hydroxytryptamine receptor 2A (HTR2A) small molecule antagonists, cell-based qHTS assay (AID 1963586). Further: nearly all actives have a fitted effect of over 45% in size. In short, it runs like this: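 CHO cells stably expressing human HTR2A were plated for 18 h at 37 C, then loaded with calcium dye for 1 h. Compounds were preincubated 5 min at room temperature before DOI (4 nM solution) was added. Kinetic fluorescence was read for 3 min.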

The target is the same in test [10]. The experiment in a line: 5-hydroxytryptamine receptor 2A (HTR2A) small molecule agonists, cell-based qHTS assay (AID 1963587). Further: nearly all actives have a fitted effect of over 30% in size. In short, it runs like this: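 CHO cells stably expressing human HTR2A, plated 18 h, loaded with calcium dye 1 h at 37 C. Agonist mode: compounds added and intracellular calcium fluorescence recorded kinetically for 2 min at 1 sec intervals.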

In test [11] the target is Muscarinic acetylcholine receptor M1 (Homo sapiens) (UniProt P11229). The experiment in a line: Cholinergic receptor muscarinic 1 (CHRM1) small molecule antagonists, cell-based qHTS assay (AID 1963588). Further: nearly all actives have a fitted effect of over 40% in size. In short, it runs like this:
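Compounds were tested at 15 concentrations in three independent runs. Dye-loaded CHRM1-CHO cells were exposed 5 min at room temperature before stimulation by acetylcholine added at 50nM. Intracellular calcium was read kinetically on FDSS for 3 min.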

For test [12] the target is unchanged. The experiment in a line: Cholinergic receptor muscarinic 1 (CHRM1) small molecule agonists, cell-based qHTS assay (AID 1963589). Further: nearly all actives have a fitted effect of over 35% in size. In short, it runs like this: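 Fluorescent calcium dye reports M1 activation in stably transfected CHO cells. Compounds, 15 concentrations, added after 1 h dye loading at 37 C; kinetic reading at 1 sec intervals.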
The nature of test [13]: cAMP Responsive Elements (CRE) small molecule agonists, cell-based qHTS assay (AID 1963590). Summed up: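 Compound exposure lasted 3 h at 37 C/5% CO2 in CRE-bla HEK 293T cells grown in assay medium with 10% dialyzed FBS and 25 mM HEPES. Reporter signal came from LiveBLAzer B/G FRET substrate, 2 h, room temperature.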
The target of test [14] is D(2) dopamine receptor (Homo sapiens) (UniProt P14416). The experiment in a line: Dopamine D2 receptor (DRD2) small molecule agonists, cell-based qHTS assay (AID 1963594). Further: nearly all actives have a fitted effect of over 35% in size. Summed up:
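HEK293 cells stably expressing human DRD2, pre-treated with PDE inhibitor Ro20-1724 (0.1 mM final) and compound 10 min at room temperature, then stimulated with NKH477 (200nM […]) for 30 min. cAMP read by HTRF (665/620 nm).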

The target is the same in test [15]. The experiment in a line: Dopamine D2 receptor (DRD2) small molecule antagonists, cell-based qHTS assay (AID 1963595; active means well fitted inhibition curve with a large enough effect in the signal ratio in the repeat runs, with a control signal flat; the % refers to the signal ratio). In short, it runs like this: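 Antagonist mode in DRD2-HEK293 cells: after compound addition with 0.1 mM Ro20-1724, cells received quinpirole (12 nM) and NKH477 (200 nM) for 30 min at room temperature; HTRF cAMP read after 1 h detection.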
A short description of test [16]: cAMP Responsive Elements (CRE) small molecule antagonists, cell-based qHTS assay (AID 1963591; active means well fitted inhibition curve with a large enough effect in the signal ratio in the repeat runs, not every such curve was filed as active; the % refers to the signal ratio). Summed up: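 Stimulation used NKH477 at a final 0.25 uM for 3 h in compound-treated CRE-bla HEK293T cells, seeded 18 h beforehand. Reporter activity was measured with LiveBLAzer B/G FRET substrate after 2 h at room temperature.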
Test [17] deals with Beta-2 adrenergic receptor (Homo sapiens) (UniProt P07550). The experiment in a line: Adrenergic beta2 receptor (ADRB2) small molecule antagonists, cell-based qHTS assay (AID 1963592). Further: series mostly up to about 92 µM; nearly all actives have a fitted effect of over 50% in size. In short, it runs like this: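 Assay format: CHO-ADRB2 cells, 18-20hr seeding at 37C/5% CO2, then compound plus 1nM isoproterenol agonist mix for 0.5hr RT. Homogeneous time-resolved fluorescence cAMP detection after 1hr, expressed as 665/615 nm ratio.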

The target is the same in test [18]. Briefly: Adrenergic beta2 receptor (ADRB2) small molecule agonists, cell-based qHTS assay (AID 1963593).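 Further: CHO cells stably overexpressing human ADRB2.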 Summed up:
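CHO cells stably over-expressing ADRB2 were plated overnight at 37C, then dosed with compounds plus a stimulation mix containing 100uM IBMX and 25uM Ro-20-1724 for 0.5hr at room temperature. cAMP was measured by HTRF competition, 1hr.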

The nature of test [19]: p53 small molecule agonists, cell-based qHTS assay with rat liver microsomes (AID 1963578). In short, it runs like this: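 Compound in DMSO added to p53RE-bla cells 5 h post-plating; rat microsomes/NADPH 0.5 mg/mL final; 16 h, 37 C; LiveBLAzer 2 h RT.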

SMILES strings stand for the structures. Unmarked numbers belong to inactive results. Inconclusive results are not listed. The source made the active and inactive calls. Unless noted, the call rests on the fitted dose curve.

Sequence of 5-hydroxytryptamine receptor 2A (Homo sapiens) (P28223 whole entry, looked up): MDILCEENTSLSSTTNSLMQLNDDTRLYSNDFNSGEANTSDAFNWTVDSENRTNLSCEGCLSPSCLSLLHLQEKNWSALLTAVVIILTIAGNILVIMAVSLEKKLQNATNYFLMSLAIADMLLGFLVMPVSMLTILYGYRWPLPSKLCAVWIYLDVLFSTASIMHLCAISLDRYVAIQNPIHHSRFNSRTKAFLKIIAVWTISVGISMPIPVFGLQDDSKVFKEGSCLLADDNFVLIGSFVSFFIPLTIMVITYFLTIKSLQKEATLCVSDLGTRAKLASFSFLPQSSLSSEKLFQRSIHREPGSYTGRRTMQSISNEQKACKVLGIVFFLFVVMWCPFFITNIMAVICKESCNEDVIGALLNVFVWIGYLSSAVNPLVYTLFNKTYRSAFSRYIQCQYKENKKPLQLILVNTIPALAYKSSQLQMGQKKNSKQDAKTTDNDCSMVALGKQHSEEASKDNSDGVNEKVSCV
Sequence of Beta-2 adrenergic receptor (Homo sapiens) (P07550 whole entry, looked up): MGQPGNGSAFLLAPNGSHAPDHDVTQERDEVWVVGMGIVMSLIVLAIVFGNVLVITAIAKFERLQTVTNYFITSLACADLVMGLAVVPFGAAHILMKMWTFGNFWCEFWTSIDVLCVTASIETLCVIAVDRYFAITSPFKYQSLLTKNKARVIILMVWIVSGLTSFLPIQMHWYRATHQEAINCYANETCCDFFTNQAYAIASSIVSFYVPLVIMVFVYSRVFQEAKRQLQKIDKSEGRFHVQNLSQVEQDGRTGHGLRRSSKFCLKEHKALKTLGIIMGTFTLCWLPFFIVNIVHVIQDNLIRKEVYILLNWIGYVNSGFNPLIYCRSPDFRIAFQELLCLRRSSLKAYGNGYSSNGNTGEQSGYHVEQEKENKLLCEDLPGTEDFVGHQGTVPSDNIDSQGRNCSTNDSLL
Sequence of Muscarinic acetylcholine receptor M1 (Homo sapiens) (P11229 whole entry, looked up): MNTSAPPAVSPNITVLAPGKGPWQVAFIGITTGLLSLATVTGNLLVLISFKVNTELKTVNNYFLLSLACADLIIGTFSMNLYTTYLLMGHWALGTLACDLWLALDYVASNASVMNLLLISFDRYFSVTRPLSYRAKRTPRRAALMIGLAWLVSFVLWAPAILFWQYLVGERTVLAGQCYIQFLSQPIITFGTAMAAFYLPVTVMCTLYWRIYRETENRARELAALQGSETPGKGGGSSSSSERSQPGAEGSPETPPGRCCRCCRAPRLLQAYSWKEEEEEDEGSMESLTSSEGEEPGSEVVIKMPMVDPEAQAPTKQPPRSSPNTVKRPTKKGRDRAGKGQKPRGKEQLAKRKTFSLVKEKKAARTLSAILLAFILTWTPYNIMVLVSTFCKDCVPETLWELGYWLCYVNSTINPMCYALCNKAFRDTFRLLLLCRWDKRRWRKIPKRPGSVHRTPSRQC
Sequence of Gonadotropin-releasing hormone receptor (Homo sapiens) (P30968 whole entry, looked up): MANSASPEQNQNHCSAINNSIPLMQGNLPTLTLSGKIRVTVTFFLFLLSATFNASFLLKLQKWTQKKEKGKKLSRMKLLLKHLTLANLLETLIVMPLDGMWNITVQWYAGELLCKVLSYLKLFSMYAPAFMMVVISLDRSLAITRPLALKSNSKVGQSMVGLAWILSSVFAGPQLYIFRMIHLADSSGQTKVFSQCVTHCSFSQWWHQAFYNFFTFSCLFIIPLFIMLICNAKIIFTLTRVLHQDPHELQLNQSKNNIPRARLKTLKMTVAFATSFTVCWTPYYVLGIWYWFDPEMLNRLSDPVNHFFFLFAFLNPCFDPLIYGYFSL
Sequence of D(2) dopamine receptor (Homo sapiens) (P14416 whole entry, looked up): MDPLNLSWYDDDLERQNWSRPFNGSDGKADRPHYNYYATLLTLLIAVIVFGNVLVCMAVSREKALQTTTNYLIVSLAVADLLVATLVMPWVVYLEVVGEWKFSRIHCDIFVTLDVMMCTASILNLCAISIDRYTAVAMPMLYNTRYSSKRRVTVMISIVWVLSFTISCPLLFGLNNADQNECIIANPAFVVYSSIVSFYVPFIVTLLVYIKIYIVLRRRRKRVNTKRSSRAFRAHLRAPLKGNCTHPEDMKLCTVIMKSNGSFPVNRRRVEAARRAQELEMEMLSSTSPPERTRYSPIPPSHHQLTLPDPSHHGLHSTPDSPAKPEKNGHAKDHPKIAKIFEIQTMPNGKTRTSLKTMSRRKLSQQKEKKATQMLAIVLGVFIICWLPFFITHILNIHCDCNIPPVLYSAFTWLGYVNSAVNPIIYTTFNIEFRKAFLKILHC

For `CCN(C)C(=O)Oc1cccc([C@H](C)N(C)C)c1`, the Potency result in [1], in test [2], in test [3], in test [4], in test [5] and in [6] was “inactive” each time. In addition, the Potency result in test [7], in [8], in [9], in [10], in test [11] and in test [12] was “inactive” throughout. For the same molecule, the Potency entry in test [13], in [14] and in test [15] was “inactive” each time.

In the case of `O=S(=O)(O)c1cc(I)c(O)c2ncccc12`, the Potency entry in [1], in test [2], in test [3], in test [4], in test [5] and in test [6] was “inactive” in each case. Also, the Potency result in test [8], in test [9], in [10], in test [11], in test [12] and in test [13] was “inactive” in each case. Besides, the Potency result in test [16], in test [17], in test [18] and in test [15] was “inactive” each time.

With `OC/C=C/c1ccccc1`, the Potency result in test [1], in [2], in test [3], in test [4], in test [5] and in test [6] was “inactive” each time. Also, the Potency result in test [7], in test [9], in test [10], in test [11], in test [12] and in [13] was “inactive” each time. The Potency entry in [16], in [17], in [18] and in test [15] was “inactive” throughout.

`CN(C)C(=O)Nc1ccccc1`: the Potency entry in test [1], in [2], in test [3], in [4], in [5] and in test [6] was “inactive” in each case. In addition, the Potency entry in test [7], in test [9], in test [10], in test [11], in test [12] and in [13] was “inactive” in each case. Besides, the Potency entry in [16], in test [17], in test [18], in [14] and in test [15] was “inactive” in each case.

Take `COc1cc(C)cc(O)c1`: the Potency entry in test [1], in test [2], in test [3], in test [4], in [5] and in test [6] was “inactive” in each case. For the same molecule, the Potency result in [7], in test [9], in [10], in test [11], in test [12] and in [13] was “inactive” throughout. For the same molecule, the Potency entry in test [17], in test [18], in [14] and in [15] was “inactive” each time.

For `FB(F)F`, the Potency result in test [1], in test [2], in test [3], in test [4], in test [5] and in test [6] was “inactive” throughout. Besides, the Potency result in test [7], in test [9], in [10], in test [11], in test [12] and in test [13] was “inactive” each time. Also, the Potency result in test [16], in test [17], in test [18], in test [14] and in test [15] was “inactive” throughout.

For `CC(=O)OC(OC(C)=O)c1ccc([N+](=O)[O-])o1`, the Potency in test [1] is 62.2 µM (active); in test [2], 24.8 µM (active). The Potency result in test [3], in test [4], in test [10], in [11], in test [12] and in [15] was “inactive” in each case.

With `C=CC(=O)OCCn1c(=O)n(CCOC(=O)C=C)c(=O)n(CCOC(=O)C=C)c1=O`, the Potency in test [1] is 30.6 µM (active); in [2] it was 15.4 µM (active). Besides, the Potency entry in [3], in test [4], in test [19], in [9], in [11] and in [12] was “inactive” throughout. Further, the Potency result in [17], in test [14] and in test [15] was “inactive” throughout.

Turning to `O=C1OC(=O)c2cc(Oc3ccc4c(c3)C(=O)OC4=O)ccc21`, the Potency entry in test [1], in test [2], in test [3], in [4], in [19] and in test [5] was “inactive” in each case. For the same molecule, the Potency result in [6], in test [7], in [9], in test [10], in test [11] and in test [12] was “inactive” in each case. In addition, the Potency entry in test [13], in test [16], in test [17], in test [14] and in test [15] was “inactive” in each case.
